According to PubChem BioAssay (NCATS):
Where “and” joins values, the source holds several entries; their conditions need not be identical. Identical values can stand only once. Results filed as inconclusive are left out. Where a call stands in place of a potency, no number is given. Values without a mark were called inactive. Calls of active or inactive are those of the source. Calls come from the whole dose curve; as a rule, active = well fitted curve in the direction sought with a large enough effect; inconclusive = small, poorly fitted or top-dose-only effect, or another doubt; inactive = no such curve, though single readings can be large; an effect the other way counts as inactive or inconclusive.

Key:
[1] = target: Cellular tumor antigen p53 (Homo sapiens) (UniProt P04637); test: Primary qHTS for small molecule compounds that upregulate eGFP-tagged delta133p53alpha (in N-terminal) cells. (AID 2060322); conditions: NCI-H358 eGFP-delta133p53alpha fluorescence, 24 h; activation: hits give high values; note: nearly all actives have a fitted effect of over 75% in size; note: potency is the fitted concentration of half-maximal effect;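 for activation: cells pre-induced with doxycycline then dosed without doxycycline; series mostly up to about 56 µM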
Outline: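 NCI-H358 cells pre-induced 24 h with 10 ng/ml doxycycline for eGFP-delta133p53alpha, plated dox-free and exposed 24 h at 37C to titrated compounds. Fixed, Hoechst-stained; gated GFP peak intensity by laser scanning cytometry, normalized to DMSO (0%) and 57.5 uM 5-azacytidine (100%).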

[2] = target: Aldehyde dehydrogenase, mitochondrial (Homo sapiens) (UniProt P05091); test: qHTS for Inhibitors of the Aldehyde Dehydrogenase Family (ALDH2) Primary screen (AID 2061308); note: nearly all actives have a fitted effect of over 55% in size
[3] = target: Retinaldehyde dehydrogenase 3 (Homo sapiens) (UniProt P47895); test: qHTS for Inhibitors of the Aldehyde Dehydrogenase Family (ALDH1A3) Validation screen (AID 2061312); note: nearly all actives have a fitted effect of over 45% in size
[4] = target: Retinaldehyde dehydrogenase 3 (Homo sapiens) (UniProt P47895); test: qHTS for Inhibitors of the Aldehyde Dehydrogenase Family (ALDH1A3) Primary screen (AID 2061315)
[5] = BET inhibitor-based combinations targeting novel dependencies in MECOM-rearranged (r) AML: MV-4-11 cell line (AID 2202233); note: nearly all actives have a fitted effect of over 45% in size; note: potency is the fitted concentration of half-maximal effect
Outline: (§1)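 Using pin-tool transfer, drugs were added in 11 doses to cells (500/well), incubated 48 hr, and assessed with CellTiter-Glo. Z-AUC is a mean-centring transformation applied separately to each screened line.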

[6] = BET inhibitor-based combinations targeting novel dependencies in MECOM-rearranged (r) AML: AML-194 cell line (AID 2202237; note: nearly all actives have a fitted effect of over 40% in size; note: potency is the fitted concentration of half-maximal effect)
Outline: (§2)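 Viability of cells (500 per well) is scored by luminescent CellTiter-Glo at 48 hr post-dosing. Eleven-point titrations are normalized to DMSO and empty controls and reduced to AUC values.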

[7] = BET inhibitor-based combinations targeting novel dependencies in MECOM-rearranged (r) AML: SET-2 cell line (AID 2202231); conditions: SET-2 AML cells viability, CellTiter-Glo luminescence, 48 h; viability: hits give low values, concentration not given here; note: nearly all actives have a fitted effect of over 35% in size; note: potency is the fitted concentration of half-maximal effect
Outline: as §2

[8] = BET inhibitor-based combinations targeting novel dependencies in MECOM-rearranged (r) AML: UCSD-AML1 cell line (AID 2202235); note: nearly all actives have a fitted effect of over 40% in size; note: potency is the fitted concentration of half-maximal effect
Outline: as §1

[9] = BET inhibitor-based combinations targeting novel dependencies in MECOM-rearranged (r) AML: AML-191 cell line (AID 2202236; note: nearly all actives have a fitted effect of over 35% in size; note: potency is the fitted concentration of half-maximal effect)
Outline: as §2

[10] = BET inhibitor-based combinations targeting novel dependencies in MECOM-rearranged (r) AML: OCI-AML3 cell line (AID 2202232); conditions: Potency: OCI-AML3 viability; note: nearly all actives have a fitted effect of over 35% in size; note: potency is the fitted concentration of half-maximal effect
Outline: as §2

[11] = BET inhibitor-based combinations targeting novel dependencies in MECOM-rearranged (r) AML: HNT-34 cell line (AID 2202234); note: nearly all actives have a fitted effect of over 35% in size; note: potency is the fitted concentration of half-maximal effect
Outline: as §1

Sequence of Cellular tumor antigen p53 (Homo sapiens) (P04637 whole entry, looked up): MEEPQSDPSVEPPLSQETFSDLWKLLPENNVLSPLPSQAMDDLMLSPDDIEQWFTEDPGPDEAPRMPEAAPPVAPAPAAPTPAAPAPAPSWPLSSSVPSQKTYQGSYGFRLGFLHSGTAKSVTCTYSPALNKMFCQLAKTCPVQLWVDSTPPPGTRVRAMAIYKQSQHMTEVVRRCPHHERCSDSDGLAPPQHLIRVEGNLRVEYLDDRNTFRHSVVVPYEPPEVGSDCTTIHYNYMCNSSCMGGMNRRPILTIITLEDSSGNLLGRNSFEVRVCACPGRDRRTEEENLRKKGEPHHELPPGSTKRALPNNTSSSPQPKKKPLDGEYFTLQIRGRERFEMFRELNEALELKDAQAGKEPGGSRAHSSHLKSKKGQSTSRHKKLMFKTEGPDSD

With `CC[C@H]1/C=C\C=C/C[C@@H](C)[C@H](O)[C@@](C)(O)C(=O)[C@@H](C)[C@H](O)[C@@H](C)C(=O)[C@@H](C)[C@H](O)[C@@H](C)/C=C\C(=O)O[C@@H]2[C@H](C)[C@H](CC1)O[C@]1(CC[C@H](C)[C@H](C[C@@H](C)O)O1)[C@H]2C` the activation [1] was 26.3%, the Potency [2] was “inactive” and the Potency [3] was “inactive”. The Potency [4] was “inactive”, the Potency [5] was 26.3 nM (active) and the Potency [6] was 2950 nM (active).

In the case of `O=C(O)C(=O)c1cn(Cc2ccccc2)c2ccc(-c3ccc(OC(F)(F)F)cc3)cc12`, the activation [1] is reported as -6.9% and -6.21%, the Potency [2] is reported as “inactive” and the Potency [3] is reported as “inactive”. The Potency [4] was “inactive”, the viability [7] was 98.6% and the Potency [8] was “inactive”. The Potency [9] was “inactive” and the Potency [6] was “inactive”.

In the case of `O=c1[nH]c2ccc(Cl)cc2c(N[C@@H]2CN3CCC2CC3)c1-c1nc2ccccc2[nH]1`, the Potency [1] is reported as 17.2 µM (active) and 2.69 µM (active), the Potency [2] is reported as “inactive” and the Potency [3] is reported as “inactive”. For the same compound, the Potency [4] was “inactive”, the Potency [7] was 332 nM (active) and the Potency [10] was 417 nM (active). For the same compound, the Potency [11] was 590 nM (active), the Potency [8] was 417 nM (active) and the Potency [9] was 417 nM (active).

With `C/C=C(\C)C(=O)OC1CC2C(C)(C)OC(=O)CC(OC(C)=O)C2(C)C2CC(OC(=O)C(C)C)C3(C)C(c4ccoc4)CC4OC43C12C` (stereo not given) the activation [1] was -19.8%, the Potency [2] was “inactive” and the Potency [4] was “inactive”.

With `Cc1cccc(NC(=O)NC2N=C(c3ccccc3)c3ccccc3N(CC(=O)c3ccccc3C)C2=O)c1` (stereo not given) the activation [1] was -13.8%, the Potency [2] was “inactive” and the Potency [3] was “inactive”. The Potency [4] was “inactive”.

With `COc1ccc(CN(C(=O)[C@@H](N)Cc2c(C)cc(C(N)=O)cc2C)[C@@H](C)c2ncc(-c3ccccc3)[nH]2)cc1C(=O)O` the activation [1] was 12.3%, the Potency [2] was “inactive” and the Potency [4] was “inactive”.

With `CCOC(=O)NC(C)(C)Cc1ccc(Cl)cc1` the activation [1] was -6.33%, the Potency [2] was “inactive” and the Potency [4] was “inactive”.

With `NC(=O)c1ncn2c1CN=C(c1ccccc1Br)c1cc(F)ccc1-2` the activation [1] was -14.3%, the Potency [2] was “inactive” and the Potency [3] was “inactive”. The Potency [4] was “inactive”.

For `CC1=CC2/C=C(\C)CCC(O)C(O)C(O)CC(=O)C23C(=O)NC(CC(C)C)C3C1C` (stereo not given), the activation [1] was -32.8%, the Potency [2] was “inactive” and the Potency [4] was “inactive”.

With `CC(CCc1ccc(O)cc1)O[C@@H]1O[C@H](CO[C@H]2OC[C@](O)(CO)[C@H]2O)[C@@H](O)[C@H](O)[C@H]1O` (stereo not given in full) the activation [1] was 2.29%, the Potency [2] was “inactive” and the Potency [4] was “inactive”.

For `COC1CC(O[C@H]2CC[C@]3(C=O)C4CC[C@]5(C)[C@@H](C6=CC(=O)OC6)CC[C@]5(O)[C@@H]4CC[C@@H]3C2)OC(C)C1O[C@@H]1O[C@H](CO)[C@@H](O[C@@H]2O[C@H](CO)[C@@H](O)[C@H](O)[C@H]2O)[C@H](O)[C@H]1O` (stereo not given in full), the Potency [1] was 3.21 µM (active), the Potency [2] was “inactive” and the Potency [4] was “inactive”.

For `OC1(c2ccc(Cl)cc2)c2ccccc2C2=NCCN21` (stereo not given), the activation [1] was 6.21%, the Potency [2] was “inactive” and the Potency [3] was “inactive”. For the same compound, the Potency [4] was “inactive”.

In the case of `CC(=O)Nc1ccc(OC[C@](C)(O)C(=O)Nc2ccc([N+](=O)[O-])c(C(F)(F)F)c2)cc1`, the activation [1] is reported as 44.3% and 23.4%, the Potency [2] is reported as “inactive” and the Potency [3] is reported as “inactive”. The Potency [4] was “inactive”, the Potency [10] was “inactive” and the Potency [5] was “inactive”. For the same compound, the Potency [11] was “inactive”, the Potency [8] was “inactive” and the Potency [9] was “inactive”. The Potency [6] was “inactive”.

For `C[C@@](O)(COc1ccc(C#N)cc1)C(=O)Nc1ccc(C#N)c(C(F)(F)F)c1`, the activation [1] was -6.21%, the Potency [2] was “inactive” and the Potency [4] was “inactive”.

In the case of `C=C[C@H]1CN2CCC1C[C@H]2[C@H](O)c1ccnc2ccccc12` (stereo not given in full), the activation [1] is reported as -2.33%, the Potency [2] is reported as “inactive” and the Potency [4] is reported as “inactive”.

In the case of `Cc1c(C(=O)Nc2cccc(C(F)(F)F)c2)cc(-c2ccccc2)n1CCCN1CCOCC1`, the activation [1] is reported as -17.9% and -8.11%, the Potency [2] is reported as “inactive” and the Potency [3] is reported as “inactive”. For the same compound, the Potency [4] was “inactive”, the Potency [5] was 20900 nM (active) and the Potency [8] was “inactive”.

With `CN1C(=O)[C@@H](Cc2c[nH]c3ccccc23)N=C(c2ccccc2F)c2ccccc21` the activation [1] was 15.8%, the Potency [2] was “inactive” and the Potency [3] was “inactive”. The Potency [4] was “inactive”.

In the case of `CC(=O)C1CCC2C3CCC4C[C@@H](O)CCC4(C)C3CCC12C` (stereo not given in full), the activation [1] is reported as -2.33%, the Potency [2] is reported as “inactive” and the Potency [4] is reported as “inactive”.

With `COC(=O)C1(C)CCC(=O)C2(C)c3c(O)cc(C(C)C)cc3C(O)C(OC(C)=O)C12` (stereo not given) the activation [1] was 22.9%, the Potency [2] was “inactive” and the Potency [4] was “inactive”.
